Shown are actives, neighbours in structure and some others; about 11% of the full set was active somewhere.
USP30 inh: inhibitors of human USP30 deubiquitinase; Q70CQ3; purified USP30, Ub-rhodamine cleavage fluorescence; inhibition, % at 25 µM; hit rate 5.3% among 47,000; AID 1645860
Target sequence (Q70CQ3 whole entry, looked up): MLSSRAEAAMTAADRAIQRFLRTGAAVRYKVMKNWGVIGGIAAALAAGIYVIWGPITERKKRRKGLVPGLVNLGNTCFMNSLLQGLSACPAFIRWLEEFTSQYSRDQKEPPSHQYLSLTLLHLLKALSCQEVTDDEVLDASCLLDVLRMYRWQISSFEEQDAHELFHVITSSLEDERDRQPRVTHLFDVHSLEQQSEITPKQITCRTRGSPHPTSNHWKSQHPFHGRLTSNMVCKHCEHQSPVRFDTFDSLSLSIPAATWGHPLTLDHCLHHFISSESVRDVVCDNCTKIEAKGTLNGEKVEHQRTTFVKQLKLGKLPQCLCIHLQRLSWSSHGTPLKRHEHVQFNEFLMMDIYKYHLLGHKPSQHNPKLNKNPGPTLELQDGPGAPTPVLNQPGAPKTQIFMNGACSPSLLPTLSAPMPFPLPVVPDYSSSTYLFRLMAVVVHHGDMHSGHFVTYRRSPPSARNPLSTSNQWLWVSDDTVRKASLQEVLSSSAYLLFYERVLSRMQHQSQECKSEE
USP17 block: inhibitors of human USP17 deubiquitinase | inhibition, % at 50 µM | hit rate 6.5% among 47,000 | A8MUK1 | purified USP17, Ub-rhodamine cleavage fluorescence, 3 h
OTUD3 block: inhibitors of human OTUD3 deubiquitinase. hit rate 0.7% among 47,000. AID 1645858. Q5T2D3. purified OTUD3, Ub-rhodamine fluorescence, 2 h. inhibition, % at 25 µM
USP28 inh: human USP28 deubiquitinase inhibition; Q96RU2; AID 1645857; inhibition, % at 25 µM; purified USP28, Ub-rhodamine cleavage fluorescence, 30 min; hit rate 3% among 47,000
Hits are given with their value; - = inactive; . = no result given. No stated cut-off is given here; in the data, active means inhibition above about 30%; inactive means the rest.

SMILES	USP30 inh	USP17 block	OTUD3 block	USP28 inh
CCn1c(CC(=O)Nc2ccc(F)cc2)nnc1SCC(=O)c1ccc(C#N)cc1	-	-	-	-
COCCCNC(=O)c1ccc(Cn2c(=O)c3ccccc3n(CC(=O)Nc3ccc(OC)cc3OC)c2=O)cc1	.	74.6	-	.
COc1ccc(CC(=O)N(C)c2nc3c(s2)CCc2occc2-3)cc1	-	-	-	-
Cc1ccc(NC(=O)CNC(c2ccccc2)c2ccccc2)c(F)c1	-	-	-	-
Cn1c(=O)n([C@@H](Cc2ccccc2)C(=O)NCc2ccc(F)cc2)c(=O)c2ccccc21	45.8	-	-	-
Cc1ccccc1NC(=O)Cn1ccc2ccn(Cc3ccccc3)c2c1=O	-	-	-	-
Cc1nc(N(C)C)nc2c1COCC21CCN(Cc2ccccc2)C1 (centres undefined)	-	-	-	-
COc1ccccc1Oc1nc(-c2ccccc2)cc(C)c1S(C)(=O)=O	-	-	-	37
COc1ccccc1CNC(=O)CCCn1c(=O)c2ccccc2n(CC(=O)N2CCN(c3ccccc3)CC2)c1=O	-	57.3	-	-
O=C(Nc1ccc(N2CCN(C3CCCCC3)C2=O)nc1)C1CCCC1	-	-	-	-
Cc1ccccc1Cn1c(CCNC(=O)c2ccco2)nc2ccccc21	-	-	-	-
Cc1ccc(C)c(Nc2nc(NCc3ccccc3)c3ccccc3n2)c1	82.0	51.5	32.9	61.0
CCN(C(=O)COc1nsnc1N1CCOCC1)c1ccccc1	-	-	-	-
Cc1ccc(C(C)C(=O)N2CCc3nc4ccccc4c(=O)n3CC2)cc1 (centres undefined)	30	-	-	-
Cn1cccc1-c1cc2n(n1)CCCN2C(=O)CCC(=O)NC1CCCCC1	-	-	-	-
C=C(NC(=O)C(=C)NC(=O)c1csc(-c2ccc3c(n2)-c2csc(n2)-c2csc(n2)C(C(C)C2CO2)NC(=O)C(Cc2ccc(O)cc2)NC(=O)c2csc(n2)C(C(O)c2ccccc2)NC(=O)c2nc(sc2C)C(CC(N)=O)NC(=O)c2csc-3n2)n1)C(=O)O (centres undefined)	-	68	-	-
COc1ccc(Nc2nc(NCc3ccccc3)c3nccnc3n2)cc1	-	-	-	36.9
Cc1cc(C)cc(NC(=O)Cc2csc(NC(=O)Nc3cccc(Cl)c3)n2)c1	32	-	-	-
N#Cc1c(-c2ccccc2Cl)c2c([nH]c1=O)-c1ccccc1CC2	-	-	-	-
COc1ccc(OC)c(/C=C(/C#N)c2nc(-c3ccc4c(c3)OCO4)cs2)c1	-	-	-	-
CC(C)CC(NC(=O)c1ccccn1)c1nc2ccccc2[nH]1 (centres undefined)	-	-	-	-
Cc1cc(C(=O)N2CCOC3(CC=CCN(CCc4ccccc4)C3=O)C2)n2nccc2n1 (centres undefined)	-	-	76.4	-
FC(F)(F)c1cccc(Nc2nnc(-c3cccnc3)s2)c1	-	50.2	-	-
COc1cc(OC)cc(-n2c(=O)c3ccccc3n(CC(=O)NCCC3=CCCCC3)c2=O)c1	-	-	-	-
COc1ccc(-n2c(=O)c3ccc(C(=O)NCCc4ccccc4)cc3n(CC(=O)NCCC3=CCCCC3)c2=O)cc1	-	40.5	-	-
SMILES	USP30 inh	USP17 block	OTUD3 block	USP28 inh
CCn1c(=O)c2ccccc2n(Cc2nc(-c3cccc(OC)c3)no2)c1=O	-	-	-	-
CCc1ccc(NC(=O)C2Nc3ccccc3S(=O)(=O)N2)cc1 (centres undefined)	46	41	-	-
Cc1nn(C)c(C)c1CCNC(=O)Nc1ccc(Cl)cc1	-	-	-	-
Cn1cc(C(=O)N2C3CCC(C3)[C@H]2COc2ccc(F)cc2)cn1 (some centres undefined)	-	-	-	-
O=C(NCc1ccnc(C2CCCOC2)n1)c1nccc2ccccc12 (centres undefined)	-	-	-	-
Cc1cc(=O)n2c3c(c4c(cc13)c(CO)cc(=O)n4C)OC2	-	85	-	-
O=C(NCc1ccc(F)cc1)C(c1ccccc1)c1ccccc1	30.8	-	-	-
CC(C)(C)OC(=O)N[C@@H](Cc1ccccc1)C(=O)NCC1CCC(C(=O)NCCc2c[nH]c3ccccc23)CC1 (some centres undefined)	-	44	-	-
CC(C)N1CCc2c(sc(NC(=O)CSc3ccc(F)cc3)c2C(N)=O)C1	-	-	-	-
Cc1cc(C)c(S(=O)(=O)N2CCNC(=O)CC2)c(C)c1	-	-	-	-
O=c1oc(-c2cccs2)ns1	-	-	-	-
COc1ccc(C(C)C)cc1S(=O)(=O)Nc1cccc(C)n1	-	-	-	-
O=C(c1ccccc1)C1CCN(S(=O)(=O)c2ccc(Cl)cc2)CC1	31	-	-	-
CN1CC(NC(=O)/C=C/c2ccc3c(c2)OCO3)CC1=O (centres undefined)	-	-	-	-
CN(C)C1(CNC(=O)C2CCN(S(=O)(=O)c3ccc4c(c3)OCCO4)CC2)CCCCC1	-	-	-	-
CC(C)CC(=O)Nc1cc(F)c2nc(N3CCOCC3)ccc2c1	-	75	-	-
COc1ccc(CNCc2c(C(=O)O)c(C)n(-c3ccccc3)c2C)cc1	-	-	-	-
COc1ccc(C2CC(c3ccc(Cl)cc3)N(C(=O)C(C)(C)C)c3ncnn32)cc1 (centres undefined)	-	-	-	-
Cc1cccc(NC(=O)c2nc(N3CCOCC3)c3cnn(C)c3n2)c1	42	44	-	-
Cc1ccc2cc(CCNC(=O)COc3ccc(Cl)cc3)c(=O)[nH]c2c1	-	37.5	-	-
Cc1cnc(C(=O)N2CC[C@@H]3Oc4ccccc4S(=O)(=O)N(CC(C)C)[C@H]3CC2)cn1	-	-	-	-
O=c1c(S(=O)(=O)N2CCCC2)cccn1Cc1noc(-c2ccccc2Cl)n1	-	-	-	-
CC1CCN(S(=O)(=O)c2ccc(C(=O)Nc3ccc(S(N)(=O)=O)cc3)cc2)CC1	67.9	-	-	-
Cc1ccc(NC(=O)Nc2ccccc2)c(=O)n1CC(=O)N1CCCCC1	-	-	-	-
CCN(c1ccc(NC(=O)CSc2nnc(-c3ccccc3)n2-c2ccc(OC)c(OC)c2)cc1)C(C)C	46.3	63.1	-	40.9
SMILES	USP30 inh	USP17 block	OTUD3 block	USP28 inh
CNc1ncc(CN2CC[C@H](c3ccccc3)[C@@H]3[C@H]2CCCCN3C(C)=O)cn1	-	-	-	-
CC(C)C[C@@H](NC(=O)OC(C)(C)C)C(=O)N1CCC(C(=O)N[C@H](Cc2ccccc2)C(=O)NC(C)c2ccccc2)CC1 (some centres undefined)	-	-	-	-
Cc1ccc(S(=O)(=O)c2cnc3ccc(F)cc3c2N2CCCC2)cc1	36.8	-	-	-
CC(=O)N1CCCc2cc(S(=O)(=O)NCc3ccc4c(c3)OCO4)ccc21	-	-	-	-
COCCCNC(=O)c1ccc(Cn2c(=O)c3ccccc3n(CC(=O)Nc3ccc(OC)cc3)c2=O)cc1	-	66.5	-	-
Cc1c(OCc2ccccc2)noc1C1CCN(C(=O)NC2CCOCC2)CC1	-	-	-	35.5
Cc1cccc(-n2cnc(C(=O)NCc3ccc(F)cc3)c2)n1	35	83	-	-
O=S(=O)(c1ccccc1)c1cnc2ccccc2c1N1CCCCC1	31.2	-	-	-
O=C(CSc1ccc(N2CCOCC2)nn1)Nc1ccccc1Cl	-	-	-	-
NCCn1nc(C2CCN(C(=O)Cc3ccc(F)cc3)C2)c2cccnc21 (centres undefined)	-	-	-	-
CN1C(=O)COc2cc(-c3noc(C(=O)NCc4ccccc4)n3)ccc21	-	44	-	-

Compound activity: PubChem BioAssay, Buhrlage Lab, Dana-Farber Cancer Institute and Novartis Institutes for BioMedical Research (Cambridge, Mass)
